In all, about 5,500 compounds went through this assay and about 2,000 (36%) were called active. Not shown: some 18% with an inconclusive outcome. Cut-off read from the data, not from the text of the source: active = normalized growth mostly below about 0.91 (no sharp cut-off); inconclusive = no clear call, values can overlap the other calls; inactive = mostly above about 0.92. This is one part of the list.
Assay: chemical genetic growth profiling, strain panel (AID 1159580);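 note: tested at 20 µM; growth read once vehicle control cultures reached saturation at 30 °C; 1 = growth at the plate median or of vehicle wells; lower values mean less growth of the strain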
Conditions: S. cerevisiae deletion strains, growth OD
[1] = locus YAR019C, strain CDC15, hits give low values
[2] = locus YBL105C, strain PKC1, hits give low values
[3] = locus YBR135W, strain CKS1, hits give low values
[4] = locus YBR136W, strain MEC1, hits give low values
[5] = locus YBR160W, strain CDC28, hits give low values
[6] = locus YDL017W, strain CDC7, hits give low values
[7] = locus YDL028C, strain MPS1, hits give low values
[8] = locus YDL101C, strain DUN1, hits give low values
[9] = locus YDL108W, strain KIN28, hits give low values
[10] = locus YDL214C, strain PRR2, hits give low values
[11] = locus YDR052C, strain DBF4, hits give low values
[12] = locus YDR054C, strain cdc34, hits give low values
[13] = locus YDR226W, strain ADK1, hits give low values
[14] = locus YDR477W, strain SNF1, hits give low values
[15] = locus YER123W, strain YCK3, hits give low values
[16] = locus YER133W, strain GLC7, hits give low values
[17] = locus YFL009W, strain cdc4, hits give low values
[18] = locus YFL029C, strain CAK1, hits give low values
[19] = locus YFR003C, strain YPI1, hits give low values
[20] = locus YFR019W, strain FAB1, hits give low values
[21] = locus YFR028C, strain CDC14, hits give low values
[22] = locus YGR040W, strain KSS1, hits give low values
[23] = locus YGR052W, strain FMP48, hits give low values
[24] = locus YGR092W, strain DBF2, hits give low values
[25] = locus YHR030C, strain SLT2, hits give low values
[26] = locus YHR079C, strain IRE1, hits give low values
[27] = locus YHR082C, strain KSP1, hits give low values
[28] = locus YHR205W, strain SCH9, hits give low values
[29] = locus YIL147C, strain SLN1, hits give low values
[30] = locus YJL095W, strain BCK1, hits give low values
[31] = locus YJL157C, strain FAR1, hits give low values
[32] = locus YJR016C, strain ILV3, hits give low values
[33] = locus YJR066W, strain TOR1 (second series), hits give low values
[34] = locus YJR066W, strain TOR1, hits give low values
[35] = locus YKL048C, strain ELM1, hits give low values
[36] = locus YKL067W, strain YNK1, hits give low values
[37] = locus YKL101W, strain HSL1, hits give low values
[38] = locus YKL193C, strain SDS22, hits give low values
[39] = locus YKL203C, strain TOR2, hits give low values
[40] = locus YLR113W, strain HOG1, hits give low values
[41] = locus YLR133W, strain CKI1, hits give low values
[42] = locus YLR403W, strain SFP1, hits give low values
[43] = locus YML070W, strain DAK1, hits give low values
[44] = locus YMR001C, strain CDC5, hits give low values
[45] = locus YMR205C, strain PFK2 (second series), hits give low values
[46] = locus YMR277W, strain FCP1, hits give low values
[47] = locus YNL006W, strain LST8, hits give low values
[48] = locus YNL020C, strain ARK1, hits give low values
[49] = locus YNL161W, strain CBK1, hits give low values
[50] = locus YNL183C, strain NPR1, hits give low values
[51] = locus YNL207W, strain RIO2, hits give low values
[52] = locus YNL222W, strain SSU72, hits give low values
[53] = locus YNL307C, strain MCK1 (second series), hits give low values
[54] = locus YOL078W, strain AVO1, hits give low values
[55] = locus YOL136C, strain PFK27, hits give low values
[56] = locus YOR061W, strain CKA2, hits give low values
[57] = locus YOR119C, strain RIO1, hits give low values
[58] = locus YOR231W, strain MKK1, hits give low values
[59] = locus YOR329C, strain SCD5, hits give low values
[60] = locus YPL031C, strain PHO85, hits give low values
[61] = locus YPL153C, strain RAD53, hits give low values
[62] = locus YPL204W, strain HRR25, hits give low values
[63] = locus YPL209C, strain IPL1, hits give low values
[64] = locus YPL256C, strain CLN2, hits give low values
[65] = locus YPR025C, strain CCL1, hits give low values
[66] = locus YPR106W, strain ISR1, hits give low values
[67] = locus YPR111W, strain DBF20, hits give low values
[68] = strain NNK1, hits give low values
[69] = strain TSCII, hits give low values

Measured: normalized growth

CSc1ccc(/C=C(\C)[N+](=O)[O-])cc1
active: [1] 0.0932 | [2] 0.0831 | [3] 0.0817 | [4] 0.0817 | [5] 0.0827 | [6] 0.0813 | [7] 0.0841 | [8] 0.1 | [9] 0.0841 | [10] 0.0925 | [11] 0.103 | [12] 0.0952 | [13] 0.09 | [14] 0.104 | [15] 0.0983 | [16] 0.0958 | [17] 0.0931 | [18] 0.0921 | [19] 0.0893 | [20] 0.092 | [21] 0.0831 | [22] 0.103 | [23] 0.138 | [24] 0.105 | [25] 0.132 | [26] 0.122 | [27] 0.141 | [28] 0.00725 | [29] 0.0876 | [30] 0.142 | [31] 0.084 | [32] 0.0861 | [33] 0.0953 | [34] 0.158 | [35] 0.106 | [36] 0.0912 | [37] 0.103 | [38] 0.0867 | [39] 0.115 | [40] 0.176 | [41] 0.0883 | [42] -0.00294 | [43] 0.0932 | [44] 0.0857 | [45] 0.0912 | [46] 0.0923 | [47] 0.088 | [48] 0.0937 | [49] 0.0836 | [50] 0.129 | [51] 0.0937 | [52] 0.0888 | [53] 0.103 | [54] 0.0847 | [55] 0.0905 | [56] 0.0875 | [57] 0.109 | [58] 0.137 | [59] 0.0819 | [60] 0.11 | [61] 0.112 | [62] 0.0976 | [63] 0.0829 | [64] 0.156 | [65] 0.0822 | [66] 0.0856 | [67] 0.188 | [68] 0.0909 | [69] 0.0882

O=[N+]([O-])/C=C/c1ccc(F)cc1
active: [1] 0.0937 | [2] 0.0926 | [3] 0.0816 | [4] 0.0978 | [5] 0.091 | [6] 0.0902 | [7] 0.0982 | [8] 0.107 | [9] 0.102 | locus YDL132W, strain cdc53, hits give low values 0.0889 | [10] 0.091 | [11] 0.0848 | [12] 0.0951 | [13] 0.0885 | [14] 0.1 | [15] 0.102 | [16] 0.0933 | [17] 0.0899 | [18] 0.0948 | [19] 0.0906 | [20] 0.0982 | [21] 0.0877 | [22] 0.104 | [23] 0.113 | [24] 0.0999 | [25] 0.111 | [26] 0.117 | [27] 0.121 | [28] 0.00904 | [29] 0.0998 | [30] 0.109 | locus YJL128C, strain PBS2, hits give low values 0.0952 | [31] 0.0885 | [32] 0.0868 | [33] 0.0953 | [34] 0.114 | [35] 0.113 | [36] 0.087 | [37] 0.0964 | [38] 0.0853 | [39] 0.107 | [40] 0.129 | [41] 0.099 | [42] -0.000358 | [43] 0.0913 | [44] 0.0877 | [45] 0.0893 | [46] 0.0903 | [47] 0.0904 | [48] 0.102 | [49] 0.0853 | [50] 0.124 | [51] 0.091 | [52] 0.0861 | [53] 0.11 | [54] 0.0833 | [55] 0.0966 | [56] 0.0873 | [57] 0.112 | [58] 0.106 | [59] 0.0906 | [60] 0.0996 | [61] 0.101 | [62] 0.102 | [63] 0.0882 | [64] 0.135 | [65] 0.0876 | [66] 0.0871 | [67] 0.0892 | [68] 0.096 | [69] 0.0924

— PubChem BioAssay AID1159580 (chemical genetic matrix, 2015)
